Bioassay records as filed in PubChem BioAssay.
DT40 TDP1 CPT = growth inhibition of DT40 Tdp1-/-;hTDP1 cells with camptothecin (screen for TDP1 inhibitors) | 420,000 tested, 12% active | chicken DT40 Tdp1-/-;hTDP1 cells + 20 nM CPT, ATP luminescence, 48 h | Potency, µM (series often up to 46.2 µM), inactives show at the highest dose activity change, negative = growth inhibition, usual class: inhibitors; note: % is set by controls: 0 for no effect and ±100 for the full control effect; nearly all actives have a fitted effect of over 55% in size
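Cell growth measured by CellTiter-Glo luminescence after a minimum 48 h, 37 C compound exposure with 20 nM CPT in Tdp1-knockout DT40 cells stably expressing hTDP1, seeded 400/well; qHTS titration format.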
ClpP mod = qHTS Assay for Activators of ClpP; purified B. subtilis ClpP, FRET peptide cleavage, 20 min; 340,000 tested, 1.9% active; Potency, µM (top dose mostly 57.5 µM), inactives show at the highest dose activity change, negative = active; active = well fitted falling curve with a large enough effect; inconclusive = small, poorly fitted or top-dose-only effect; inactive = no such curve, though single readings can be large or run the other way; note: the source files actives as falling curves though it sought activators and does not explain the sign; nearly all actives have a fitted effect of over 65% in size
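Buffer: 100 mM Tris/HCl pH8, 100 mM KCl, 0.05% low protease BSA, 2.5% glycerol, 0.01% Tween-20. ClpP 10 microg/mL final; 20 min RT; delta FRET normalized to ADEP and DMSO controls.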
DT40 TDP1 no CPT = qHTS for Inhibitors of human tyrosyl-DNA phosphodiesterase 1 (TDP1): qHTS in cells in absence of CPT | DT40 Tdp1-/- hTDP1 cells, no CPT, ATP luminescence, 48 h | AID 686978, 2013 | Potency, µM (top dose mostly 46.2 µM), without a hit: at the highest dose activity change, negative = growth inhibition, most hits filed as inhibitors | 420,000 tested, 15% active; note: % is set by controls: 0 for no effect and ±100 for the full control effect; nearly all actives have a fitted effect of over 55% in size
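Seeded 400 DT40-hTDP1 cells/well (vehicle DMSO, no 20 nM CPT); pinned compounds; ≥48 hr at 37 °C; CellTiter-Glo luminescence as viability measure.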
TDP1 block = blocks human tyrosyl-DNA phosphodiesterase 1; recombinant TDP1, AlphaScreen DNA substrate cleavage; AID 485290; Q9NUW8; 350,000 tested, 0.28% active; Potency, µM (top dose mostly 130 µM), inactives show top-dose activity change, negative = inhibition, usual class: inhibitors; note: % is set by controls: 0 for no effect and ±100 for the full control effect; nearly all actives have a fitted effect of over 40% in size
Target sequence (Q9NUW8 whole entry, looked up): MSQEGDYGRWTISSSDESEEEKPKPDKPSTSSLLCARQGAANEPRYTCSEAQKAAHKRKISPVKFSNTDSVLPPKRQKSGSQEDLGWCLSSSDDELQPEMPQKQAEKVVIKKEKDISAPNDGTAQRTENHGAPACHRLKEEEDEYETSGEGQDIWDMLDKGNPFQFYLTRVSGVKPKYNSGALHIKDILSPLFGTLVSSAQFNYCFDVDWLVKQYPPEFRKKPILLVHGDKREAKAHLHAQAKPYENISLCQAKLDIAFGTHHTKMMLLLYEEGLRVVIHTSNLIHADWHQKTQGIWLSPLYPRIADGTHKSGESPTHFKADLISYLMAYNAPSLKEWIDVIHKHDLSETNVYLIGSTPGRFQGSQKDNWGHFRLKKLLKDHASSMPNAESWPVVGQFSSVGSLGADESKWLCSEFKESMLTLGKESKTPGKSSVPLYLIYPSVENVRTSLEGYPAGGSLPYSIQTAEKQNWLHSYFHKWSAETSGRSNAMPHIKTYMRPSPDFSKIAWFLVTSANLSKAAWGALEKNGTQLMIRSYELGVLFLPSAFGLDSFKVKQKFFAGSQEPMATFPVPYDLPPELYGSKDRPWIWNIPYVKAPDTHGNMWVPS
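Compounds were preincubated with Tdp1 (1 nM final) for 15 min at room temperature before substrate (15 nM final) started a 5 min reaction; beads (10 ug/ml final) were then added for 10 min before AlphaScreen detection.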
Starred values were filed as active, the others as inactive; u = inconclusive; x = no result shown; [ ] = remark or other dose. This is a sample that favours compounds with a hit; in the whole collection about 17% have one here. Unless noted, calls come from the whole dose curve; as a rule, active = well fitted curve in the direction sought with a large enough effect; inconclusive = small, poorly fitted or top-dose-only effect, or another doubt; inactive = no such curve, though single readings can be large; an effect the other way counts as inactive or inconclusive. Potency is the fitted concentration of half-maximal effect.

SMILES	DT40 TDP1 CPT	ClpP mod	DT40 TDP1 no CPT	TDP1 block
COc1ccc(N2CCN(C(=O)c3cc(=O)c4cc(C)ccc4o3)CC2)cc1	-28%	-1%	u	x
CCOC(=O)CSc1nc(N)c(C#N)cc1C#N	-28%	4%	16µM*	-10%
Cc1ccc(CNC(=O)C2(S(=O)(=O)c3ccccc3)CC=CC2)cc1	-8%	2%	-2%	x
CCOc1ccc(C(=O)NCc2ccco2)cc1Cl	-15%	x	-27%	6%
O=C(CSc1nnc(COc2cccc3cccnc23)o1)N1CCc2ccccc21	2.1µM*	-1%	2.3µM*	2%
Cc1ccc(/C=C/C(=O)c2ccc(C)cc2)cc1	-26%	0%	u	1%
COc1ccc(CCNC(=O)/C=C/c2ccco2)cc1OC	-7%	-1%	-9%	x
CN(C)S(=O)(=O)c1cccc(NC(=O)CCc2nc3cc(S(=O)(=O)N4CCOCC4)ccc3n2C)c1	u	-8%	-5%	x
Cc1nn(-c2ccccc2)c2[nH]c(=O)c(CNc3ccc(N4CCOCC4)cc3)cc12	18µM*	-4%	18µM*	10%
CC1Sc2ccc(S(=O)(=O)NCCc3ccc(Cl)cc3)cc2NC1=O (stereo unspecified)	-24%	2%	u	1%
CCOc1ccc2[nH]c(=O)c(CN(Cc3ccco3)C(=O)c3ccc(Br)cc3)cc2c1	u	u	3.3µM*	8%
CCc1nn(CC(=O)NCCCN(CC(C)C)CC(C)C)c(=O)c2cc3sc(C)cc3n12	-5%	-5%	u	0%
CCOC(=O)CC(=O)CSc1nc2c(cc1C#N)CCC2	8.2µM*	49%	21µM*	1%
CN(C)CC(CCCCC(CN(C)C)C(=O)c1ccccc1)C(=O)c1ccccc1 (stereo unspecified)	5.8µM*	0%	5.8µM*	2%
NS(=O)(=O)c1ccc(CCNCc2cc(Br)ccc2OCc2ccccc2F)cc1	5.8µM*	x	4.1µM*	3%
COc1c(Br)cc(Br)cc1/C=N/NC(=O)c1cccnc1	18µM*	-2%	u	x
COc1ccc(NC(=O)Cn2c(=O)oc3cc(S(=O)(=O)NCc4ccccc4)ccc32)c(OC)c1	8.2µM*	0%	6.5µM*	4%
COc1cc(O)oc1C=Nc1ccc(C(F)(F)F)cc1	-11%	-10%	0%	0%
CC(=O)Nc1ccc(NC(=O)CCc2nc3sc4c(c3c(=O)[nH]2)CCCC4)cc1	-18%	4%	-1%	x
COc1ccccc1Nc1ncnc2c1c(C)c(C)n2CCCN(C)C	18µM*	-3%	u	x
Nc1c(C(=O)Nc2ccc3c(c2)OCCO3)nnn1Cc1cccc(Cl)c1	u	x	16µM*	7%
NC(=O)CC(NC(=O)c1ccc(Br)cc1)c1ccc(N2CCCCCC2)c([N+](=O)[O-])c1 (stereo unspecified)	16µM*	-1%	16µM*	x
CN1CCc2nc(SCc3ccc(Cl)cc3)c(C#N)c(-c3cccs3)c2C1	16µM*	1%	u	x
Cc1ccc(N(C(=O)CNC(=O)c2ccco2)C(C(=O)NC2CCCCC2)c2ccncc2)c(C)c1 (stereo unspecified)	2%	x	9%	x
COc1ccc(-c2oc3ccccc3c2C(=O)OCc2ccc(O)cc2)cc1	-17%	4%	-15%	x
SMILES	DT40 TDP1 CPT	ClpP mod	DT40 TDP1 no CPT	TDP1 block
COc1ccc(NC2CCCN(C(=O)CCc3ccncc3)C2)cc1OC (stereo unspecified)	-18%	-1%	13%	8%
O=C(NCCO)C(=O)NCC(c1ccc2c(c1)OCO2)N1CCOCC1 (stereo unspecified)	-3%	1%	-3%	1%
COc1ccc(CNC(=O)Nc2ccc3c(c2)c(=O)n(C)n3Cc2cccc(C(F)(F)F)c2)cc1	u	5%	23µM*	x
C#CCCCCCCCCCCCC(O)CC(O)CO (stereo unspecified)	u	x	u	-7%[56.1 µM]
Cc1ccc(CC(=O)Nc2ccccc2N2CCOCC2)cc1C	16µM*	0%	u	5%
CCC(=O)NC(=S)Nc1ccc(-c2nc3ccccc3s2)cc1	-15%	25%	-24%	3%
O=C(Nc1ccc(F)cc1)c1ccc(-n2cnnc2)cc1	-6%	0%	u	2%
COc1cccc(C2c3[nH]c4ccccc4c3C[C@H]3C(=O)N(c4ccccc4C(=O)N4CCCC4C(=O)O)C(=O)N23)c1 (stereo partly specified)	3%	-1%	-4%	x
COc1ccc(-n2nc3cc(C)c(NC(=O)c4ccc(-c5ccc(Cl)cc5)o4)cc3n2)cc1	0%	-12%	-4%	1%[12.3 µM]
CC1=CC2=NC(=O)CC(C)(C(=O)N(CC(=O)NC(C)(C)C)Cc3cccs3)N2C=C1 (stereo unspecified)	-5%	5%	-1%	-5%
CC(=O)c1ccc(NC(=S)Nc2cccc3cnccc23)cc1	-10%	x	u	5%
CCCCC(=O)NC(c1ccc(OC)c(OC)c1)c1c(O)ccc2ccccc12 (stereo unspecified)	-7%	-21%	-14%	-1%
O=C(COc1ccc([N+](=O)[O-])cc1)N1CCN(c2nnc(-c3ccccc3)c3ccccc23)CC1	21µM*	1%	8.2µM*	x
c1ccc(SCc2cn(C[C@H]3CC[C@@H]([C@@H]4CC[C@H](Cn5cc(CSc6ccccc6)nn5)O4)O3)nn2)cc1	u	-1%	16µM*	x
Cn1c(=O)c2cc(S(=O)(=O)N3CCOCC3)ccc2n(C)c1=O	-20%	0%	1%	9%
C=CCn1c(O)c(N=NC(=S)Nc2ccccc2C)c2cc(S(=O)(=O)N3CCOCC3)ccc21	3.3µM*	x	0.73µM*	8%
CCOC(=O)c1c(NC(=O)C2C3C=CC(C3)C2C(=O)O)sc2c1CCC(CC)C2 (stereo unspecified)	16µM*	25µM*	u	-5%
O=C(N/N=C/c1sc2ccccc2c1O)c1cccc2ccccc12	2.6µM*	-2%	5.2µM*	8%
Fc1cccc(-n2c(-c3ccco3)nc3nc4ccccc4nc32)c1	-15%	u	-18%	0%
O=C(Oc1ccc(-c2csnn2)cc1)c1cccs1	-1%	2%	-8%	5%
CCN(C(=O)COC(=O)c1cccc2ccccc12)c1c(N)n(Cc2ccccc2)c(=O)[nH]c1=O	-20%	u	0%	x
CC(NC(=O)C1CCN(Cc2ccc(Oc3ccccc3)cc2)CC1)c1cccc2ccccc12 (stereo unspecified)	23µM*	-25%	15µM*	x
O=C(NCCCN1CCOCC1)c1ccc(-n2nc(C(F)(F)F)cc2-c2cccs2)cc1	18µM*	-3%	18µM*	3%
CC(C)c1nc2cccnc2n1C1CCN(C(=O)Cn2cccn2)CC1	-7%[9.04 µM]	x	-1%	x
Cc1nn(-c2ccc(F)cc2)c2c1cc(C#N)c1nc3ccccc3n12	-2%	16µM*	4%	-8%
O=C(NCc1ccccc1Cl)C1CCCN(c2nc3ccccc3n3cccc23)C1 (stereo unspecified)	18µM*	-30%	21µM*	5%
CCOC(=O)c1ccc(NC(=O)Cn2c(=O)cc(C)c3c(C)nn(-c4ccc(CC)cc4)c32)cc1	u	-10%	-18%	2%
Cc1ccc(-n2ncc(C(=O)NCCCN3CCCCC3)c2C2CCN(C(=O)OC(C)(C)C)CC2)cc1	u	-1%	-29%	0%
